Composite z-score and z-score data for 14 compounds are collected here from PubChem BioAssay.

The nature of experiment [1]: small molecules captured by biotinylated probe aFSTL3 – biochemical, small-molecule microarray, fluorescence 635/667, stem cell growth factor project, primary screen (AID 1064).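 Note: measures binding of the biotinylated anti-FSTL3 antibody to printed compounds.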 Particulars: higher = more signal.
The nature of experiment [2]: binders from COS7 lysate, DM2A8 probe, primary screen, torsin A project, cell lysate, small-molecule microarray, fluorescence 635/667 (AID 1065). Particulars: higher = more signal, COS7 lysate expressing mutant human TOR1A.
Experiment [3] in a line: small molecules captured by biotinylated probe aFGF2 – biochemical, small-molecule microarray, fluorescence 635/667, stem cell growth factor project, primary screen (AID 1067).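 Note: measures binding of biotinylated aFGF2 protein to printed compounds on slides; z-score merges feature fluorescence and signal-to-noise across triplicate slides.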 Particulars: higher = more signal.
Experiment [4] in a line: small molecules captured by biotinylated probe aFGF10 – biochemical, small-molecule microarray, fluorescence 635/667, stem cell growth factor project, primary screen (AID 1071).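 Note: score merges 667 nm spot intensity and signal to noise from triplicate slides.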 Particulars: higher = more signal.
The target of experiment [5] is Neurogenic locus notch homolog protein 2 (Homo sapiens) (UniProt Q04721). As to the kind of experiment: small molecules binding Notch2 protein – biochemical, small-molecule microarray, 635 nm fluorescence, stem cell growth factors, primary screen (AID 1073). Particulars: higher = more signal.
Chain of Neurogenic locus notch homolog protein 2 (Homo sapiens) (Q04721 whole entry, looked up, canonical isoform): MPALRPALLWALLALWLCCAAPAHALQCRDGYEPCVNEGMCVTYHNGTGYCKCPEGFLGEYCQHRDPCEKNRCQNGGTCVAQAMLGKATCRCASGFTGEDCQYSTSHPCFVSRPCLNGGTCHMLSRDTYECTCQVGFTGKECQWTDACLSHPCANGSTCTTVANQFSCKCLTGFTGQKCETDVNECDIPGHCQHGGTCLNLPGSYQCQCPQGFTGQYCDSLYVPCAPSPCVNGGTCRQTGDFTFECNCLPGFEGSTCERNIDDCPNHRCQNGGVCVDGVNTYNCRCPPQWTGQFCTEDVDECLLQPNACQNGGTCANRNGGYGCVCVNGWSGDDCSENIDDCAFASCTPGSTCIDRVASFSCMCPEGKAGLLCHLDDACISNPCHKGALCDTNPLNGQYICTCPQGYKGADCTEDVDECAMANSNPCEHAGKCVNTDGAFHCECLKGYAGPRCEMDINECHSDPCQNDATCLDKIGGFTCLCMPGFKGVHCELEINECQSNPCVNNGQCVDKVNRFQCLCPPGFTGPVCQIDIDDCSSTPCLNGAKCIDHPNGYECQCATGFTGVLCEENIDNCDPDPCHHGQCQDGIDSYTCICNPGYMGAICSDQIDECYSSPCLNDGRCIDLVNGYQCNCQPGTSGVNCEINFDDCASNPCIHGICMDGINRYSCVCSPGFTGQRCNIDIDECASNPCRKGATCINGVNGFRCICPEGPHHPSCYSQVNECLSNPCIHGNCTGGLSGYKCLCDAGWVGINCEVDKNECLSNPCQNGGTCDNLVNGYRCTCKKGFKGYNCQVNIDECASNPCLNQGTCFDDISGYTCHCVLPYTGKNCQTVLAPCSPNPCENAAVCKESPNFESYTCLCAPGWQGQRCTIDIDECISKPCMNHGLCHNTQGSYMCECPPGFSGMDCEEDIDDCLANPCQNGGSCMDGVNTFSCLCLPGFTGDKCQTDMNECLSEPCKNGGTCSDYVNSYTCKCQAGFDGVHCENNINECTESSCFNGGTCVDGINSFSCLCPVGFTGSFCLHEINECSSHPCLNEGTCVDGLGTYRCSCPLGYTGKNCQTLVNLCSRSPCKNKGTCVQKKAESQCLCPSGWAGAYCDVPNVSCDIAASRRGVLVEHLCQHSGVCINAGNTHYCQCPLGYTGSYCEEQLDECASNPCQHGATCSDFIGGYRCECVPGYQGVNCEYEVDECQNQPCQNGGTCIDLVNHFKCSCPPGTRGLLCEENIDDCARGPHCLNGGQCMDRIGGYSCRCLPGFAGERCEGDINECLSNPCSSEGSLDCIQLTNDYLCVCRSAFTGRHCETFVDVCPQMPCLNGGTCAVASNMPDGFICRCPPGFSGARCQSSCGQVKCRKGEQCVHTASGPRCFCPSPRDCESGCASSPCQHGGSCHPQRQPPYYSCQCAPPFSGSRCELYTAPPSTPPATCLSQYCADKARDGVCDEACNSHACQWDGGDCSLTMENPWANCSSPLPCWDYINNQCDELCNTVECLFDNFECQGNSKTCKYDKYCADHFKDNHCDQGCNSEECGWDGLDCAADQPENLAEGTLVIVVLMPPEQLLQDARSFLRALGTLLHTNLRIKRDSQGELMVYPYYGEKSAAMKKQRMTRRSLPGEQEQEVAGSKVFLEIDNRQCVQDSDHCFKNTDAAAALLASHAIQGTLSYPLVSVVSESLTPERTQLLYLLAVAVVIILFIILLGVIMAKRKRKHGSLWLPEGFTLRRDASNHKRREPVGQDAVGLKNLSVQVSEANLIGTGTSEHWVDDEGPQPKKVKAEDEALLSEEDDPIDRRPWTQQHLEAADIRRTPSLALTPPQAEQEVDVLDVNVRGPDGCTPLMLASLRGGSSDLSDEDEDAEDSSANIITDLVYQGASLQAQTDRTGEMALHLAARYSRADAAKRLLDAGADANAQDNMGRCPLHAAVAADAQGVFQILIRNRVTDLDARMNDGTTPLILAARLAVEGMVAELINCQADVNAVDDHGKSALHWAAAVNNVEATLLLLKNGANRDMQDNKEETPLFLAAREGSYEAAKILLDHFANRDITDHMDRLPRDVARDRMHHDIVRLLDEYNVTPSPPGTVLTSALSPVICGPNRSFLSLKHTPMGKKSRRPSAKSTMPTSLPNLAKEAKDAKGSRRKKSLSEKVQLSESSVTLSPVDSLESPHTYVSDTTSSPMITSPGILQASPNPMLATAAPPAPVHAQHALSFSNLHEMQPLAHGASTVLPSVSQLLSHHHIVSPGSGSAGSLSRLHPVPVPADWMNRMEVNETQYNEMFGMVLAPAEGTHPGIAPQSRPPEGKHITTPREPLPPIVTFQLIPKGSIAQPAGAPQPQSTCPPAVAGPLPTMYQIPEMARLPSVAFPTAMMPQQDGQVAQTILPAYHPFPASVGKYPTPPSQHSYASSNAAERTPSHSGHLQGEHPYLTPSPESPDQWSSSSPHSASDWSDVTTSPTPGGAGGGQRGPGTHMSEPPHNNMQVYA
For experiment [6], the target named is Pro-neuregulin-1, membrane-bound isoform (Homo sapiens) (UniProt Q02297). As to the kind of experiment: small molecules binding neuregulin-1 protein – biochemical, small-molecule microarray, fluorescence 635/667, psychiatric disease protein project, primary screen (AID 1075).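 Note: score combines 667 nm spot fluorescence with signal to noise.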 As to conditions: NRG1 binding, 635 nm fluorescence, higher = more signal.
Chain of Pro-neuregulin-1, membrane-bound isoform (Homo sapiens) (Q02297 whole entry, looked up, the tested form may be a part, canonical isoform): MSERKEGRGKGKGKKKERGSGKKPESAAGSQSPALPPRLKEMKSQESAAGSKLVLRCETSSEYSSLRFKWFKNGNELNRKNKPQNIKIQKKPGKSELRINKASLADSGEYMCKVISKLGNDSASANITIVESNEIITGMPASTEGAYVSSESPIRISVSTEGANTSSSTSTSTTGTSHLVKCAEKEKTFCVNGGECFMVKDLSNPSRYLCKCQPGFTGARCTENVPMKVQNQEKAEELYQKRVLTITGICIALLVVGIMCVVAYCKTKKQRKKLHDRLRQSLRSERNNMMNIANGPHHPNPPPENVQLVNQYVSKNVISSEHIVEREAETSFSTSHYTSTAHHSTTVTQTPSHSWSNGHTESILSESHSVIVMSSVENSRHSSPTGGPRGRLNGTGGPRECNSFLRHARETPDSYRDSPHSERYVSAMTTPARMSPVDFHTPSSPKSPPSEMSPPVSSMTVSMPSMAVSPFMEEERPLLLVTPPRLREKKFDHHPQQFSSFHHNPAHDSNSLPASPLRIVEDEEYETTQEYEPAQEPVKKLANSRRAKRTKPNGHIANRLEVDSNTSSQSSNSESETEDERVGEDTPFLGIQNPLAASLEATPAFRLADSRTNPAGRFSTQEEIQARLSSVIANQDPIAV
Experiment [7] deals with Neuregulin-1 EGF-like domain. As to the kind of experiment: small molecules binding NRG1 EGF domain – biochemical, small-molecule microarray, 635 nm fluorescence, primary screen (AID 1081).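 Note: binding of the protein to compounds printed on small-molecule microarray slides.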 As to conditions: higher = more signal.
Experiment [8] in a line: FRG1 expression reporter modulators in myotubes – cell-based, C2C12 myotubes, firefly/Renilla luciferase, luminescence, FRG1 inhibition for FSHD, primary screen (AID 1084). Particulars: FRG1 promoter luciferase, higher = more signal, called active from +8 up or from −8 down.
A short description of experiment [9]: small molecules captured by biotinylated probe aFST – biochemical, small-molecule microarray, fluorescence 635/667, stem cell growth factor project, primary screen (AID 1086).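 Note: score merges 667 nm fluorescence with signal-to-noise of each printed compound spot.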 Particulars: higher = more signal.
A short description of experiment [10]: binders of probe aHhip on microarray, primary screen, stem cell growth factor project, biochemical, small-molecule microarray, fluorescence 635/667 (AID 1087).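 Note: score merges spot fluorescence at 667nm with spot signal to noise ratio.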 Particulars: higher = more signal.

Calls of active or inactive are those of the source.

`CC(C)C(CO)N1C(=O)[C@]2(C)C3C(=O)OCCC/C=C\[C@H]3OC23C=CCN(c2ccc(Cl)cc2)C(=O)[C@@H]13` (stereo not given in full): the composite z-score in [1] was 0.0972; in [2], -0.481; in experiment [3] it was -0.101; in experiment [4], -0.17; in [5], -0.689; in experiment [6], 0.344. For the same compound, the results for the composite z-score in [7], in experiment [9] and in [10] were 1.11, 0.0043 and -0.0994, respectively. In [8], the z-score is 0.0186 (inactive).
In the case of `O=C1NC(=O)C2C1C=CC(C(O)c1ccc(Br)cc1)N2Nc1ccccn1` (stereo not given), the composite z-score in experiment [1] amounted to 0.253; in experiment [2] it was 0.156; in [3], 0.0969; in [4], 1.05; in experiment [5] it was 1.39; in experiment [6] it was 1.8. The composite z-score in experiment [7] was 0.95; in experiment [9], 0.331; in experiment [10], -0.0296. The z-score in experiment [8] was -0.383 (inactive).
In the case of `O=C1O[C@@H](c2ccccc2)[C@@H](c2ccccc2)N2[C@@H](c3ccccc3OCCO)[C@]3(C(=O)Nc4ccccc43)[C@@H](C(=O)NC[C@H](O)c3ccccc3)[C@H]12`, the composite z-score was 0.421 in [1]; 0.98 in experiment [2]; -0.0937 in experiment [3]; 0.0718 in [4]; -0.843 in experiment [5]; 0.551 in experiment [6]. Moreover, the composite z-score is 1.2 in experiment [7], -0.127 in [9] and -0.226 in experiment [10]. Also, the z-score in experiment [8] was -2.8 (inactive).
As to `CC(C)C(O)C1C=CC2C(=O)N(C)C(=O)C2N1N(c1ccccc1)c1ccccc1` (stereo not given), the composite z-score was 0.626 in experiment [1]; -0.312 in experiment [2]; -0.0613 in experiment [3]; -0.577 in experiment [4]; 0.461 in [5]; 0.371 in experiment [6]. Further, the composite z-score in experiment [7] is -0.142; in experiment [9] it was 0.272; in [10], 0.0139. The z-score in experiment [8] was -0.165 (inactive).
`CCOC(=O)C[C@H]1[C@H](OC(=O)c2ccccc2-c2ccccc2)[C@@H](NC(=O)c2ccc3ccccc3n2)c2cc(OCCCO)ccc2N1C(=O)c1ccc2ccccc2n1`: the composite z-score in [1] was -0.348; in experiment [2], 0.749; in experiment [3], -0.074; in experiment [4], 0.304; in experiment [5], 0.607; in [6], 0.189. Besides, the figures for the composite z-score in [7], in experiment [9] and in experiment [10] were 0.0721, 0.189 and -0.0994, respectively. Besides, in experiment [8], the z-score was 0.075 (inactive).
As for `CO[C@H]1O[C@H](CO)[C@@H](OC(=O)c2ccc(Br)cc2)[C@@H]2OC(=O)[C@@H](Cc3ccc4ccccc4c3)C/C=C/C[C@H](Cc3ccc4ccccc4c3)C(=O)O[C@@H]12`, the composite z-score was -0.248 in experiment [1]; -0.08 in experiment [2]; 0.0289 in experiment [3]; 0.622 in experiment [4]; 0.714 in experiment [5]; 1.74 in experiment [6]. In addition, the results for the composite z-score in experiment [7], in experiment [9] and in experiment [10] were 1.2, 0.349 and 1.2, respectively. Further, the z-score in [8] was -1.14 (inactive).
For `CC(C)C[C@@H]1NC(=O)[C@H]2C[C@@H](C(=O)NCCCCCC[N+](C)(C)C)[C@@H](c3cccc(OCCO)c3)N2C1=O`, the composite z-score in experiment [1] is -0.183; in experiment [2], 0.121; in [3] it was -0.152; in experiment [4], -0.214; in [5] it was -0.356; in experiment [6] it was -0.0252. Besides, the values for the composite z-score in experiment [7], in [9] and in [10] were 1.34, -0.601 and -0.134, respectively. For the same compound, the z-score in [8] is 4.18 (inactive).
`CCOC(=O)C[C@H]1[C@H](OC(=O)c2ccccc2-c2ccccc2)[C@@H](NC(=O)CC(C)C)c2cc(OCCCO)ccc2N1C(=O)c1ccc2ccccc2n1`: the composite z-score in experiment [1] was -0.469; in experiment [2] it was 0.257; in experiment [3] it was -0.0463; in [4] it was 0.414; in experiment [5], 0.549; in experiment [6], -0.121. In addition, the results for the composite z-score in experiment [7], in experiment [9] and in [10] were 0.324, 0.535 and 0.0274, respectively. In addition, the z-score in experiment [8] was 0.0832 (inactive).
Take `COCCOC(=O)N1C(=O)[C@@]2(c3cc(C#CC4(O)CCCCCC4)ccc31)[C@H](C(N)=O)[C@H]1C(=O)O[C@H](c3ccccc3)[C@H](c3ccccc3)N1[C@@H]2c1ccccc1OCCO`: the composite z-score in experiment [1] was 0.591; in experiment [2] it was 1.71; in experiment [3], 0.121; in experiment [4] it was 0.859; in experiment [5], 1.25; in experiment [6] it was 0.735. Also, the composite z-score worked out at 1.3 in experiment [7], 0.239 in experiment [9] and 0.141 in experiment [10]. In [8], the z-score was 0.129 (inactive).
`COC(=O)C[C@H]1O[C@]2(C(=O)N(C)c3ccccc32)[C@@H](C)[C@@H]1[Si](C)(C)c1ccc(C)cc1`: the composite z-score in experiment [1] was -0.361; in [2], 0.285; in [3] it was 0.033; in [4], 0.453; in experiment [5] it was 0.778; in [6], 0.274. Further, the composite z-score in experiment [7] was 0.815; in [9] it was 0.512; in experiment [10], 0.28. In experiment [8], the z-score was -2.37 (inactive).
In the case of `NC(=O)N1C(=O)C2C(C1=O)C1C=C(CCCO)C2C(c2cccs2)N1Cc1cc2c(cc1Br)OCO2` (stereo not given), the composite z-score in experiment [1] is -0.137; in experiment [2], 0.314; in experiment [3], -0.0036; in experiment [4], 0.0276; in experiment [5] it was 0.0449; in experiment [6] it was 0.453. Also, the composite z-score in experiment [7] was 1.16; in experiment [9], 0.117; in [10], -0.0645. Further, the z-score in experiment [8] was -1.85 (inactive).
With `Cc1ccc(S[C@]2(C(=O)NC3CC3)CC(=O)N(Cc3ccccc3Cl)[C@@H]2c2ccc(CO)cc2I)cc1`, the composite z-score in experiment [1] was 0.29; in [2], 0.132; in experiment [3] it was -0.106; in experiment [4] it was 0.171; in experiment [5] it was 0.0538; in [6] it was 1.72. The results for the composite z-score in experiment [7], in experiment [9] and in [10] were 1.24, -0.0129 and -0.123, respectively. Also, the z-score in experiment [8] was -2.19 (inactive).
With `CN(C)CCCCNC(=O)[C@H]1C[C@H]2C(=O)N[C@@H](CCCCN(C)C)C(=O)N2[C@H]1c1cccc(OCCO)c1`, the composite z-score in experiment [1] was -0.852; in experiment [2] it was 1.25; in experiment [3], 0.0025; in [4], 1.02; in [5] it was 0.591; in experiment [6], 0.839. The composite z-score in experiment [7] is 1.32; in experiment [9], 0.402; in experiment [10], -0.381. Further, in experiment [8], the z-score is -0.275 (inactive).
As for `[N-]=[N+]=Nc1ccccc1C[C@]1(C(=O)NCc2ccccc2)N=C(c2ccc(OCCCO)cc2)O[C@H]1c1ccccc1`, the composite z-score turned out to be 0.0843 in experiment [1]; 0.984 in experiment [2]; 0.0898 in experiment [3]; 0.584 in [4]; 1.61 in experiment [5]; 1.86 in experiment [6]. Further, the composite z-score stood at 1.2 in experiment [7], 1.22 in [9] and 0.0515 in experiment [10]. Moreover, the z-score in [8] was -2.1 (inactive).
